Results: PubChem BioAssay AID743286 (National Center for Advancing Translational Sciences (NCATS), 2014)
Screen size: about 1,100 compounds; about 340 (31%) were called active. Another 40% or so got no clear call; they are omitted. Only a sample is shown. Unmarked numbers belong to inactive results. Calls come from the whole dose curve; as a rule, active = well fitted inhibition curve with a large enough effect; inconclusive = small, poorly fitted or top-dose-only effect; inactive = flat fitted curve, though single readings scatter.

What follows are molecules tested against Phosphatidylinositol 5-phosphate 4-kinase type-2 alpha (Homo sapiens) (UniProt P48426) (assay: qHTS for Inhibitors of PI5P4K: Confirmation in Primary Assay). Conditions: PI5P4Kalpha enzyme, ADP-Glo luminescence, 60 min; series mostly up to 76.9 µM; activity change, negative = inhibition: at the top concentration.
How it was run: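 PI5P4Kα with PI5P substrate in 0.038 M HEPES pH 7.4, 0.28 mM EGTA, 0.1% CHAPS, 5% DMSO; reaction started with 5 µM ATP (final), 60 min at room temperature. ADP formed read by ADP-Glo luminescence end-point.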
% is set by controls: 0 for no effect and ±100 for the full control effect; potency is the fitted concentration of half-maximal effect.
Note: nearly all actives have a fitted effect of over 65% in size.

Phosphatidylinositol 5-phosphate 4-kinase type-2 alpha (Homo sapiens), sequence (P48426 whole entry, looked up): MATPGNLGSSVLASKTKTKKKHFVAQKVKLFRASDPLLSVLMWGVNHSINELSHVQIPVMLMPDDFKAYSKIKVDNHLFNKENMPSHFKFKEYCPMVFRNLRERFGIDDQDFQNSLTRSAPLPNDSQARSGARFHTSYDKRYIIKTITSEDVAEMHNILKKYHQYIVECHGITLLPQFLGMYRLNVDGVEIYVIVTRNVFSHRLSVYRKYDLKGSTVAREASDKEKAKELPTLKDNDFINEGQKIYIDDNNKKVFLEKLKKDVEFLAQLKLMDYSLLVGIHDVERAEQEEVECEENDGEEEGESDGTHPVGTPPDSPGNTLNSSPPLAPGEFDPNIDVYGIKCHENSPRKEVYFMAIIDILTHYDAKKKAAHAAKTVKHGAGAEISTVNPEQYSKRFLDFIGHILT

SMILES | activity change, negative = inhibition | Potency
COc1ccc(S(=O)(=O)Nc2ccc3c(c2)CCC3)cc1 | 4.59% | –
COC(=O)c1c(NC(C)=O)sc(C(=O)Nc2ccccc2)c1C | -0.19% | –
O=C(CSc1nc(O)cc(=O)n1-c1ccccc1)Nc1nc2ccccc2s1 | -23.2% | –
CCn1cc(C(=O)N2CCN(c3cccc(C)c3C)CC2)c(=O)c2ccc(C)nc21 | -4.99% | –
CCOc1ccc(Cl)cc1S(=O)(=O)n1cnc2ccccc21 | 11% | –
O=C(c1ccc(F)cc1)c1cc2ccc(O)cc2oc1=O | – | 10 µM (active)
O=C(Nc1ccc(S(=O)(=O)Nc2nccs2)cc1)c1nn(-c2ccc(F)cc2)ccc1=O | – | 15.8 µM (active)
Cc1cccc(C)c1NC(=O)C(c1ccc(C(F)(F)F)cc1)n1c(=O)c(-c2ccco2)nc2ccccc21 (stereo not given) | -26.5% | –
CC(C)(C)NC(=O)C(c1ccc(C#N)cc1)n1c(=O)c(-c2ccco2)nc2ccccc21 (stereo not given) | -23.1% | –
Fc1cccc(Cc2c(-c3ccco3)nc3ccc(Cl)cn23)c1 | -18.6% | –
Cc1ccc(CNc2ncnc3ccc(-c4ccc(CO)o4)cc23)o1 | -12.4% | –
O=C(Cn1cnc2scc(-c3cccc([N+](=O)[O-])c3)c2c1=O)NCc1ccco1 | – | 11.2 µM (active)
NS(=O)(=O)c1ccc(NC(=O)c2ccc(S(=O)(=O)N3CCc4ccccc43)cc2)cc1 | – | 14.1 µM (active)
Cc1cc2nc(-c3ccco3)c(Cc3cccc(F)c3)n2c(C)c1Br | – | 6.31 µM (active)
NC(=O)C1CCN(CC(=O)Nc2ccc3c(c2)OCCO3)CC1 | -1.63% | –
CCCN(C(=O)c1cccc(-n2cccc2)c1)c1c(N)n(Cc2ccccc2)c(=O)[nH]c1=O | – | 7.08 µM (active)
C[C@H](NC(=O)c1cc2c(cn1)[nH]c1ccccc12)C(=O)O | – | 10 µM (active)
Cc1csc(NC(=O)CSc2nc3[nH]ncc3c(=O)[nH]2)n1 | -24.4% | –
O=C1NC(c2cc(Cl)cc([N+](=O)[O-])c2O)Nc2ccccc21 (stereo not given) | – | 8.91 µM (active)
Cc1cc2[nH]c3c4ccccc4nc(C)c3c2cc1C | – | 28.2 µM (active)
c1ccc2c(CCNc3ncnc4nc[nH]c34)c[nH]c2c1 | – | 17.8 µM (active)
O=C(Nc1ccc(Cl)cc1)Nc1ccccc1CC[N+](=O)[O-] | -4.4% | –
CC(C)C(=O)N1CCN(c2ccccc2NC(=O)c2ccco2)CC1 | -2.64% | –
Cn1c(=O)oc2cc(S(=O)(=O)Nc3ccccc3)ccc21 | -5.26% | –
Nc1nc(N)c2cc(S(=O)(=O)c3cccc(C(F)(F)F)c3)ccc2n1 | -26.5% | –

SMILES | activity change, negative = inhibition | Potency
COc1ccc2ccccc2c1C1CC(=O)N2CN(C3CCCCC3)CSC2=C1C#N (stereo not given) | – | 15.8 µM (active)
Cc1sc2ncnc(NC(C)C(=O)O)c2c1C (stereo not given) | – | 3.98 µM (active)
NC(=S)c1cc2ccc(O)cc2oc1=O | – | 14.1 µM (active)
CCn1c(CC(=O)Nc2ccccc2F)nnc1SCC(=O)NC1CCCCC1 | 1.05% | –
Cc1ccc(CNC(=O)CSc2ncccn2)cc1 | 0.997% | –
CC1CCCCC1NC(=O)COC(=O)c1c2c(nc3ccccc13)/C(=C\c1ccco1)CC2 (stereo not given) | – | 1.26 µM (active)
O=C(NCc1ccccc1)C(c1ccccc1)n1c(=O)c(-c2ccco2)nc2ccccc21 (stereo not given) | -24.1% | –
Nc1nc(Nc2ccccc2)sc1C(=O)c1ccccc1 | – | 7.94 µM (active)
COc1ccc(S(=O)(=O)N(C(=O)c2ccco2)c2cc3sc(=O)oc3c3ccccc23)cc1 | -19.6% | –
COc1ccc(C(=O)N2CCCC2(C)C(=O)O)cc1C(F)(F)F (stereo not given) | -0.629% | –
NC(=O)[C@@H]1CC2(CC(c3cccc(NC(=O)COc4ccc(Cl)cc4)c3)=NO2)CN1C(=O)COc1ccc(Cl)cc1 (stereo not given in full) | -15.9% | –
COc1ccc(OC)c(C2CC(=O)N3CN(c4cccc(Cl)c4)CSC3=C2C#N)c1 (stereo not given) | -11.7% | –
CCCCn1c(=O)[nH]c(=O)c2c1nc(-c1ccc(-c3ccccc3Br)o1)n2CC | -29.7% | –
CNC(=O)COC(=O)c1cc(-c2ccco2)nc2ccccc12 | – | 12.6 µM (active)
COc1ccc2c(c1)c(=O)oc1c(C)c(OCc3cc(C(=O)O)oc3C)ccc12 | – | 17.8 µM (active)
Cc1cccc2cc(CN(Cc3cccnc3)C(=S)NCCCN(C)C)c(=O)[nH]c12 | 0.897% | –
CN1CCN(S(=O)(=O)c2ccc(N3CCc4ccccc4C3)nc2)CC1 | -1.8% | –
O=S(=O)(Nc1ccc(-c2nc3cccnc3s2)cc1)c1ccc(Cl)s1 | – | 14.1 µM (active)
CCC(=O)Oc1ccc(C(=O)Nc2c[nH]c(=O)[nH]c2=O)cc1 | -4.14% | –
COc1cccc(N2CCN(C(=O)c3ccc(CS(=O)c4ccccc4C)o3)CC2)c1 (stereo not given) | 1.63% | –
CCN1CCN(Cc2ccc(NC(=O)c3cc(NC(=O)c4cc5cccc(OC)c5o4)cc(OC)c3)cc2C(F)(F)F)CC1 | – | 25.1 µM (active)
CCCOc1ccc(CSc2ncn[nH]2)cc1 | 1.37% | –
CCOC(=O)C1CCCN(C(=O)c2ccc(F)c(C)c2)CC1 (stereo not given) | 3.34% | –
CCN(CC)C(=O)COC(=O)c1cc(-c2ccco2)nc2ccccc12 | – | 12.6 µM (active)
CCOc1ccc(CCNS(=O)(=O)c2cn(C)cn2)cc1OCC | -0.0108% | –

SMILES | activity change, negative = inhibition | Potency
Cc1ccc(S(=O)c2ccc(NC(=O)C3CC3)cc2C#N)cc1 (stereo not given) | 0.926% | –
COc1ccccc1N(CC(=O)NCc1ccco1)S(=O)(=O)c1ccc(C)cc1 | – | 15.8 µM (active)
COc1ccc(CCNC(=O)C2CC(c3cccc(F)c3)=NO2)cc1 (stereo not given) | -4.13% | –
CCOc1ccc(S(=O)(=O)N(C(=O)c2ccco2)c2cc3sc(=O)oc3c3ccccc23)cc1 | -1.84% | –
CN(CC(=O)Nc1cccc(F)c1)C(=O)c1cccc(-n2cccc2)c1 | – | 10 µM (active)
CCOC(=O)C1(C)CCCN(C(=O)c2ccccc2C(F)(F)F)C1 (stereo not given) | -4.14% | –
COc1ccc(N2CCN(C(=O)c3[nH]c(C(F)(F)F)nc3-c3ccccc3)CC2)cc1 | -2.12% | –
CCCCC1=CC2=C(c3ccco3)C(=O)C(C)(OC(=O)c3ccc(OC)cc3)C(=O)C2=CN1Cc1ccccc1 (stereo not given) | -20% | –
COCCN(C(=O)COC(=O)c1cc2c(s1)CCC2)c1c(N)n(Cc2ccccc2)c(=O)[nH]c1=O | – | 3.16 µM (active)
O=C(Oc1ccc2c(c1)OCO2)c1cc2c(s1)CCC2 | – | 2.24 µM (active)
COCCNC(=O)c1cc(-c2ccccc2)sc1N | -27.2% | –
O=C(NC1CCCC1)C(c1ccncc1)N(C(=O)c1csnn1)c1ccccc1F (stereo not given) | 2.88% | –
O=C(NCc1ccc(F)cc1)C1CCN(c2cnccn2)CC1 | 4.11% | –
O=C1NN=C2CCCCCC12 (stereo not given) | 3.7% | –
O=C(c1ccco1)N1CCN(C(=O)c2ccc(-c3ccc([N+](=O)[O-])cc3)o2)CC1 | -22.3% | –
COC(=O)c1ccc2c(c1)/C(=C/c1cc(Br)c(O)c(Br)c1)C(=O)N2 | – | 0.823 µM (active)
Cc1sc(NC(=O)c2sc3nc4c(C)cccc4cc3c2N)c(C#N)c1C | – | 11.2 µM (active)
Cc1nc(CS(=O)(=O)c2ccccc2)cc(N2CCOCC2)n1 | 1.26% | –
COc1ccccc1Cc1c(-c2ccco2)nc2cc(C)c(Br)c(C)n12 | -23.8% | –
COc1ccc(CC(=O)NCC(=O)NC(Cc2ccccc2)C(=O)O)cc1 (stereo not given) | 4.47% | –
Cc1ccc(-c2csc(NS(=O)(=O)c3cccc(F)c3)n2)o1 | – | 11.2 µM (active)
O=C(NCc1ccco1)c1c2c(nc3ccccc13)CCC2 | – | 10 µM (active)
COc1ccc(Cl)cc1S(=O)(=O)NCCCn1ccnc1 | 15.4% | –
NC(=O)c1c(NC(=O)c2ccccc2)sc2c1CCC2 | – | 25.1 µM (active)
COc1cc(C(=O)Nc2scc(-c3ccc(C)cc3)c2C(=O)O)cc(OC)c1OC | – | 3.55 µM (active)

SMILES | activity change, negative = inhibition | Potency
CN(CC(=O)Nc1ccc(F)cc1)C(=O)c1cc(-c2ccco2)nc2ccccc12 | – | 14.1 µM (active)
COc1ccc(C2=NCCn3nc4cc(OC)ccc4c32)cc1 | -6.76% | –
N#Cc1c(NC(=O)CSc2ncnc3sccc23)oc(-c2ccco2)c1-c1ccco1 | – | 17.8 µM (active)
O=C(Nc1nnc(-c2ccc(Cl)cc2)o1)c1nc2ccccc2s1 | – | 14.1 µM (active)
O=C(O)CCC(=O)N1CCC(n2nnc3cc(C(F)(F)F)ccc32)CC1 | 0.897% | –
O=C(O)c1cccc(NC(=O)c2cn(-c3ccccc3)nc2-c2cc3ccccc3o2)c1 | – | 14.1 µM (active)
Cc1nnc(-c2ccccc2)nc1N(C)C | -3.17% | –
O=C(c1cc(-c2ccco2)nc2ccccc12)N(Cc1nnc(-c2ccc(Cl)cc2)o1)C1CC1 | -11% | –
O=C(COc1ccc([N+](=O)[O-])cc1)Nc1cccnc1 | -5.44% | –
N#Cc1c(SCC(=O)Nc2nc3ccc(Br)cc3s2)sc2c(O)cc(=O)[nH]c12 | – | 4.47 µM (active)
Cc1nn(-c2ccccc2)c2nc(=O)n(-c3ccccc3)cc12 | -3.35% | –
Nc1sc2c(c1C(=O)c1ccccc1)CCCC2 | -22.2% | –
COc1ccccc1Nc1ccc2c(O)cc(S(=O)(=O)O)cc2c1 | – | 3.16 µM (active)
CC1Cc2ccccc2N1C(=O)CNc1cccc(S(=O)(=O)N2CCCC2)c1 (stereo not given) | -3.8% | –
CCN(CC(=O)Nc1ccc(NC(C)=O)cc1)Cc1c(O)ccc2cc(Br)ccc12 | – | 15.8 µM (active)
Cc1ccc(-n2c(SCC(=O)Nc3ccc4c5c(cccc35)CC4)nc(O)cc2=O)cc1 | -25.8% | –
O=C(O)C1Nc2c(Cl)cc(Cl)c(Cl)c2C2C=CCC12 (stereo not given) | – | 8.91 µM (active)
COCc1c(C(=O)N2CCc3ccccc32)oc2ccccc12 | 11.8% | –
COc1cc2nc(Nc3ccc(C)c(Cl)c3)nc(N)c2cc1OC | – | 15.8 µM (active)
COc1cc(Cn2c3ccc(NC(=O)CCc4ccccc4)cc3c(=O)n2C)ccc1F | -2.41% | –
CCn1c(C(=O)OC)cc2c1ccn2-c1ccc(F)cc1 | 12% | –
Cc1ccc([N+](=O)[O-])cc1Nc1nc(N2CCOCC2)nc(N2CCOCC2)n1 | 2.38% | –
Cc1ccc(N(C(=O)CNC(=O)c2ccco2)C(C(=O)NC2CCCC2)c2cccnc2)c(C)c1 (stereo not given) | 0.488% | –
Cc1cc(C)cc(NC(=O)Cn2nnc(C(=O)NCc3ccc(F)cc3)c2N)c1 | -0.223% | –
CC(C)NC(=O)c1onc(CSc2ccccc2F)c1C(=O)O | -0.693% | –
